High-throughput results (PubChem BioAssay)
Autophagy mod: autophagy modulation, high-content screen; AID 463193; MEF GFP-LC3 puncta imaging; test concentration mostly 10 µM; hit rate 0.98% among 190,000; calls only at 10 µM (by protocol);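 active = percentage of spot-positive cells more than 3 SD above its plate mean, without a fluorescence outlier flag or 80% toxicity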;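 also: spot-positive cell cutoff set from DMSO-treated cells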
INS promoter inh: TRM-6 insulin promoter activity inhibition; TRM-6 cells (human fetal islet line), insulin promoter-eGFP reporter, imaging; reporter expression induced with tamoxifen; inhibition, % at 2 µM; hit rate 0.9% among 130,000; AID 1273;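 active = inhibition above the mean plus 3 SD, with well images judged a real hit on visual review, cut at about 60% in these data, passing the limit was not always enough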
Lmaj promast: Leishmania major promastigote growth inhibition | Leishmania major promastigotes, resazurin fluorescence viability | inhibition, % at 10 µM | hit rate 9% among 200,000 | AID 1063; in the data active = inhibition above about 50%;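 also: promastigotes grown with compound for 44 hours at 28 °C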
HCT116 PTEN-null: suppresses growth of cells with PTEN deletion; HCT116 PTEN-null viability, CellTiter-Glo, 60 h; stronger effect = lower value; viability, % at 10 µM; hit rate 1.2% among 140,000; AID 827;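 active = viability at or below a set limit, 4 SD under the median of all tested compounds, cut at about 3.7% in these data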;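 also: PTEN knockout HCT116 line with beta catenin targeted HCT116 as companion control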
bCat KO growth: beta-catenin-lacking colon tumor cell growth suppression; HCT116 beta-catenin knockout viability, CellTiter-Glo, 60 h; stronger effect = lower value; hit rate 1.5% among 140,000; viability, % at 10 µM;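 active = viability at or under a set limit, the compound median less 4 SD, cut at about 6% in these data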;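 also: 0% = Hyamine 1622 control at 20 µM and 100% = untreated cell control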
Ins promoter up: MIN6 insulin promoter up-regulation | MIN6 insulin promoter-GFP reporter, high-content imaging; stronger effect = higher value | z-score at 5 µM | hit rate 0.3% among 190,000 | AID 1625;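 active = z-score above 3 at 5 µM with at least 500 cells counted in the well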
* marks the source's active call; other numbers are inactive results; i = inactive; ? = inconclusive; · = not tested or not shown; + = active, no number. A selection: hits, their analogues and other compounds. The true share with any hit is near 9.6%.

SMILES	Autophagy mod	INS promoter inh	Lmaj promast	HCT116 PTEN-null	bCat KO growth	Ins promoter up
O=[N+]([O-])c1ccc(Sc2nccn2Cc2ccccc2)c([N+](=O)[O-])c1	i	16	101*	5	4.8*	0.24
COc1cc(C(c2c(C)[nH][nH]c2=O)c2c(C)[nH][nH]c2=O)cc([N+](=O)[O-])c1O	i	·	0	·	·	-0.45
O=C(Nc1cccc(Cl)c1)c1ccc(NCCCN2CCOCC2)c([N+](=O)[O-])c1	i	28	99*	81	76	-0.58
C#CCn1c(-c2cccs2)nc2ccccc21	i	93*	9	·	·	0.37
O=C(NC1CCCC1)C(c1ccc(F)cc1)N(Cc1ccc(F)cc1)C(=O)CCl (centres undefined)	i	11	100*	81	83	0.02
O=C(c1cccnc1)N1N=C(C2CCCCC2)CC1(O)C(F)(F)F (centres undefined)	i	·	-8	·	·	0.62
Cc1ccc(CN2CCN(Cc3cccc4c3OCO4)CC2CCO)cc1 (centres undefined)	i	·	58*	·	·	0.01
CCN1CCN(c2nc3ccccc3nc2C(C#N)C(=O)OC2CCCCC2)CC1 (centres undefined)	i	8	85*	96	80	-0.62
C=C(C)CN=C1NN=C(c2cc(C)n(-c3ccc(C)cc3)c2C)CS1	i	-13	91*	86	84	0.1
Cc1ccc(C)c(C(=O)NC2CC(C)(C)NC(C)(C)C2)c1	i	-32	-4	101	93	0.38
O=[N+]([O-])/C=C/c1cn(Cc2ccc(Cl)cc2)c2ccccc12	i	3	99*	1.9*	10	1.2
O=C(NNC(=S)NC(=O)c1ccco1)c1ccc(NC(=O)c2ccccc2)cc1	i	-14	96*	·	·	0.17
COc1ccc(/C=N/Nc2cc(C)nc(-n3nc(C)cc3C)n2)c(OC)c1	i	·	99*	2.4*	2.6*	·
CC(C)CCN1CCN(Cc2cccc(C(F)(F)F)c2)CC1CCO (centres undefined)	i	·	92*	·	·	·
Fc1ccc(CSc2nc3ccccc3[nH]2)cc1	i	65	14	59	54	0.15
CCC(=NCCc1c(C)[nH]c2ccccc12)C1=C(O)CC(c2ccccc2)CC1=O (centres undefined)	i	-16	96*	27	24	1.3
CCc1cccc2c(C(=O)CN3C(=O)NC(C)(c4cccc5ccccc45)C3=O)c[nH]c12 (centres undefined)	i	·	63*	·	·	0.34
Cc1ccc(O)c(C(=O)c2coc(=N)c(C(=O)NC(C)C)c2)c1	i	22	71*	106	102	0.27
COc1ccc(N=c2oc3c(OC)cccc3cc2C(=O)NCc2ccco2)cc1OC	+	·	-2	82	84	-0.76
CN(C)CCCN(Cc1ccccc1)C(=S)NCc1ccccc1	i	·	86*	·	·	0.2
COc1cccc(OCC(O)CN2CCC(CN3C(=O)c4cccc5cccc(c45)C3=O)CC2)c1 (centres undefined)	i	-38	87*	·	·	-1.8
CC(O)CNCCCOc1ccc(Cl)cc1C(C)(C)C (centres undefined)	i	·	72*	·	·	-0.49
Cc1nn(-c2ccccc2)c(C)c1/C=N/NC(=O)c1cc(C(C)(C)C)[nH]n1	i	54	8	104	96	-0.24
CC(=O)NC12CC3CC(C1)CC(C(=O)OCC(=O)NC(=O)c1cccn1C)(C3)C2	i	·	-3	104	103	0.52
COc1ccccc1NC(=O)c1sc(NC(=O)c2ccco2)c(C#N)c1C	i	93*	1	76	91	·
SMILES	Autophagy mod	INS promoter inh	Lmaj promast	HCT116 PTEN-null	bCat KO growth	Ins promoter up
Cc1nnc(N/N=C/c2ccc(-c3ccc(Br)cc3)o2)n1N	i	·	6	·	·	0.34
CCCCOc1ccc2ccccc2c1C=O	+	0	0	79	83	1.1
Cc1c(NC(=O)/C(C#N)=C/c2cccs2)c(=O)n(-c2ccccc2)n1C	i	-45	67*	97	93	0.48
CCOc1cc(/C=N/NC(=O)CN2CCCCC2)ccc1OCc1cccc(Cl)c1	i	26	97*	91	90	0.39
COc1ccccc1N1CCN(c2ncc(C(=O)N3CCN(c4cccc(Cl)c4)CC3)c3ccccc23)CC1	i	-55	62*	·	·	·
COc1ccc2cc3cc(C(=O)NCc4cccs4)oc3nc2c1	i	7	19	57	63	0.99
CS(=O)(=O)N(CC(=O)NCc1ccco1)c1ccc(Cl)c(C(F)(F)F)c1	i	55	76*	78	91	-0.06
O=C1c2ccccc2C(=O)c2c1ccc1c(=O)n(C3CCCCC3)[nH]c21	i	-212	99*	22	7	-0.81
COc1cccc(CN(Cc2ccco2)S(=O)(=O)c2ccc(S(=O)(=O)NCc3ccccc3)cc2)c1OC	i	-38	97*	63	61	-0.64
CCOC(=O)c1[nH]c(C)c(C(=O)OCC(=O)NC2CCS(=O)(=O)C2)c1C (centres undefined)	·	·	·	·	·	0.46
CCOc1ccc(C(=O)N[C@H](C(=O)Nc2cccc(S(=O)(=O)N3CCCCC3)c2)C(C)C)cc1	i	-161	97*	71	60	0.86
Cc1ccc(-n2ncc(C(=O)Nc3cc(Cl)cc(Cl)c3)c2C2CCNCC2)cc1C	+	·	101*	·	·	?
O=C1CC(Cc2ccccc2)C(=O)N1CCc1ccc2c(c1)OCO2 (centres undefined)	i	-26	100*	97	93	0.55
COc1cc(OC)c(OC)cc1CN1CCN(Cc2ccc(SC)cc2)CC1	i	·	95*	·	·	-0.41
COc1cc(C2C(C(=O)c3ccc(C)o3)=C(O)C(=O)N2c2cc(C)on2)ccc1O (centres undefined)	i	·	-6	103	94	0.29
CN(CCNC(=O)c1cc2c(=O)n(C)c3ccccc3c2n1C)Cc1ccccc1	i	·	69*	3.3*	2.4*	-0.78
CC1CCN(CC(=O)N2c3ccccc3CC2C)CC1 (centres undefined)	i	·	2	·	·	-0.17
O=C(N/N=C/c1ccc(-c2cccc([N+](=O)[O-])c2)o1)c1ccccc1O	i	17	93*	·	·	-0.13
COc1c2c(nc3ccccc13)OC(C(C)(O)CO)C2 (centres undefined)	i	25	-6	94	100	·
CC(C)NC(=O)Cn1cc(C#N)c2cc(Br)ccc21	i	-38	-7	85	95	·
Cn1c(C(=O)NC2CCCCCC2)cc2c(=O)n(C)c3ccccc3c21	i	·	21	54	61	-0.33
CSc1nc(-c2ccco2)nn1C(=O)Cc1ccccc1	+	-318	-6	96	102	0.26
Cc1cc(-c2nnc3n2N=C(c2ccccc2)CS3)n[nH]1	·	·	·	·	·	-0.51
COc1ccc(OCCC(=O)OCC(=O)NCCC2=CCCCC2)cc1	i	·	-4	·	·	·
CCCCNC(=O)c1c(C)cc(=O)oc1C	i	-16	-2	100	102	-0.6
CCCOc1ccc(-c2nnc(N)s2)cc1	i	-21	2	93	87	0.68
